The source of these data is PubChem BioAssay.

In general, inhibition refers to the relative decrease from the control value, in per cent.

Calls of active or inactive are those of the source.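 Rule for the calls: active = compounds giving at least 50% inhibition in the cell-based MKP-3 phosphatase rescue imaging test; inactive = the rest.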

Test system in one test: not listed separately
Briefly: Primary imaging screen for DUSP6 inhibitors that restore phospho-Erk in transfected HeLa cells, chemical complementation (AID 609).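 For inhibition: phospho-Erk level distribution per well compared with pooled transfected vehicle control wells.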 As to conditions: HeLa MKP-3 transfected, phospho-Erk imaging KS statistic; measured here: nuclear pErk red intensity z-score; at 10 µM; stronger effect = higher value; cells stimulated with TPA for 15 min.
With `O=C(NCC1CCCCN1)c1cc(OCC(F)(F)F)ccc1OCC(F)(F)F` (stereo not drawn), the z-score turned out to be 0.103.
Still for that read-out and setting: to `CN1CC(=O)Nc2ccc(F)cc2C1=O` belongs -1.19; to `CN1CCN(C2=Nc3cc(Cl)ccc3Nc3ccccc32)CC1`, 0.322; to `COc1cc(C)nc(Oc2ccc(=O)[nH]n2)n1`, -1.72.
The same measure, in the same setting: then `CCN(CC)CCNC(=O)c1ccc(N)cc1`, with -0.833.
Turning to `COc1cc2nc(N3CCN(C(=O)C4CCCO4)CC3)nc(N)c2cc1OC` (stereo not drawn), the z-score is -0.73.
Compound `O=C(CCCN1CCC(O)(c2ccc(Cl)cc2)CC1)c1ccc(F)cc1` registered a z-score of -0.889.
Same read-out and setting: to `CCCOc1cccc(CN2CCCCC2c2cccnc2)c1` (stereo not drawn) belongs -0.468.
Compound `COc1ccc(-c2coc3cc(O)cc(O)c3c2=O)cc1` yielded a z-score of 0.72.
As to `CN(C)CCCN1c2ccccc2CCc2ccccc21`, the z-score worked out at 2.03.
Compound `Cc1cccc(OCC(=O)NCC(=O)n2nc(C)cc2C)c1` returned a z-score of 0.78.
As to `COCCN(Cc1ccccc1)P(=O)(O)c1ccccc1OCC(=O)O`, the z-score was 0.944.
Same read-out and setting: to `Oc1oc(-c2ccccc2)nc1C=NCc1ccncc1` belongs 0.0699; to `CCC1=Nc2ccccc2NC2=C1C(=O)CCC2`, -0.00909; to `CC[C@]1(O)C[C@@H]2CN(CCc3c([nH]c4ccccc34)[C@@](C(=O)OC)(c3cc4c(cc3OC)N(C)[C@H]3[C@@](O)(C(=O)OC)[C@H](OC(C)=O)[C@]5(CC)C=CCN6CC[C@]43[C@@H]65)C2)C1`, 1.1.
In turn, `NC(N)=Nc1nc(CSCC/C(N)=N/S(N)(=O)=O)cs1` gave a z-score of -1.37.
Compound `CC(=O)O[C@@]12CO[C@@H]1C[C@H](O)[C@@]1(C)C(=O)[C@H](O)C3=C(C)[C@@H](OC(=O)[C@H](O)[C@@H](NC(=O)OC(C)(C)C)c4ccccc4)C[C@](O)([C@@H](OC(=O)c4ccccc4)[C@H]21)C3(C)C` gave a z-score of 1.58.
Same read-out and setting: to `CC(=O)Oc1oc(-c2ccccc2)nc1/C=N/c1ccccn1` belongs 0.905.
Compound `COc1ccc(OC)c(N=C(C)C2=C(O)COC2=O)c1` displayed a z-score of 0.389.
As for `CC[C@H]1CN2CCc3cc(OC)c(OC)cc3[C@@H]2C[C@@H]1C[C@H]1NCCc2cc(OC)c(OC)cc21`, the z-score came to 0.619.
Same read-out and setting: then `COc1ccc(OCC(=O)OCCN(C)C)cc1`, with -0.272; and `COc1cccc(C(=O)OCCN(C)C(C)(C)C)c1`, with -0.0558.
`Cc1nnc(NS(=O)(=O)c2ccc(N)cc2)s1` returned a z-score of 0.118.
Same read-out and setting: then `COc1ccc([C@@H]2Sc3ccccc3N(CCN(C)C)C(=O)[C@@H]2OC(C)=O)cc1`, with 0.473.
Same read-out and setting: then `O=C(CCN1CCCC1Cc1ccccc1)c1ccc2c(c1)OCCO2` (stereo not drawn), with 0.369; and `Fc1ccc(C(c2ccc(F)cc2)N2CCN(C/C=C/c3ccccc3)CC2)cc1`, with -1.06; and `COc1ccc[nH]c1=O`, with -1.08.
Same read-out and setting: to `CCC(=O)Oc1oc(-c2ccccc2)nc1C=Nc1ccccc1OC` belongs 1.48.
In the case of `O=C(O)c1ccc(COCC(F)(F)C(F)F)o1`, the z-score is 0.623.
Turning to `Cc1nc2sc(C)c(C)c2c(=O)o1`, the z-score is 1.05.
The same measure, in the same setting: to `CC1(C)S[C@@H]2[C@H](NC(=O)[C@H](N)c3ccccc3)C(=O)N2[C@H]1C(=O)O` belongs 1.6; to `O=P(Cc1nnco1)(c1ccccc1)c1ccccc1`, 0.749; to `Nc1nc2c(ncn2COCCO)c(=O)[nH]1`, -1.02.
`c1ccc2c(c1)nc(CN1CCOCC1)n1c3ccccc3nc21` gave a z-score of 1.09.
In the case of `CCC(NC(=O)Nc1nnc(C(F)(F)F)s1)(C(F)(F)F)C(F)(F)F`, the z-score stood at 0.704.
On the same count and under the same terms, then `CCOC(=O)C(Oc1ccc(=O)[nH]n1)C(C)=O` (stereo not drawn), with -1.16; and `CC1=NS(=O)(=O)c2cc(Cl)ccc2N1`, with -0.365.
As to `CCCCOc1ccccc1P(=O)(O)CP(=O)(c1ccccc1)c1ccccc1`, the z-score came out at 0.473.
On the same count and under the same terms, then `COc1cccc(C(=O)NCC(=O)n2nc(C)cc2C)c1`, with -1.04.

In another test the target is Dual specificity protein phosphatase 6 (Homo sapiens) (UniProt Q16828). Described as above. As to conditions: HeLa MKP-3 transfected, phospho-Erk imaging KS statistic; at 10 µM; stronger effect = higher value; cells stimulated with TPA for 15 min.
Chain of Dual specificity protein phosphatase 6 (Homo sapiens) (Q16828 whole entry, looked up): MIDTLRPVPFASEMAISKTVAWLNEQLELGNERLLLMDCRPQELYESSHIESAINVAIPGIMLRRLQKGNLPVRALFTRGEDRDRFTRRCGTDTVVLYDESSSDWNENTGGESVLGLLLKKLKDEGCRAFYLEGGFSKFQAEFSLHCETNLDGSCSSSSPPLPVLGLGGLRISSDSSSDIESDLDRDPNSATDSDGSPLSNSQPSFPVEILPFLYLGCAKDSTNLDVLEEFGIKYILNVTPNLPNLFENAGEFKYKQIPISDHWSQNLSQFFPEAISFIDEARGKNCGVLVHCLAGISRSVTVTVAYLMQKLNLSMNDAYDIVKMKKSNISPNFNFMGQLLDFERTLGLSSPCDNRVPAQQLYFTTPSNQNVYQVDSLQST
In the case of `O=C(NCC1CCCCN1)c1cc(OCC(F)(F)F)ccc1OCC(F)(F)F` (stereo not drawn), the inhibition was 15.3% (inactive).
In the case of `CN1CC(=O)Nc2ccc(F)cc2C1=O`, the inhibition is 7.48% (inactive).
With `CN1CCN(C2=Nc3cc(Cl)ccc3Nc3ccccc32)CC1`, the inhibition is -0.493% (inactive).
For `COc1cc(C)nc(Oc2ccc(=O)[nH]n2)n1`, the inhibition was 5.57% (inactive).
Turning to `CCN(CC)CCNC(=O)c1ccc(N)cc1`, the inhibition was 3.59% (inactive).
As to `COc1cc2nc(N3CCN(C(=O)C4CCCO4)CC3)nc(N)c2cc1OC` (stereo not drawn), the inhibition was 16.8% (inactive).
For `O=C(CCCN1CCC(O)(c2ccc(Cl)cc2)CC1)c1ccc(F)cc1`, the inhibition was 10.2% (inactive).
Same read-out and setting: to `CCCOc1cccc(CN2CCCCC2c2cccnc2)c1` (stereo not drawn) belongs 5.57% (inactive); to `COc1ccc(-c2coc3cc(O)cc(O)c3c2=O)cc1`, 10.2% (inactive).
As to `CN(C)CCCN1c2ccccc2CCc2ccccc21`, the inhibition is -12.3% (inactive).
For the compound `Cc1cccc(OCC(=O)NCC(=O)n2nc(C)cc2C)c1`, the inhibition was -7.79% (inactive).
For the compound `COCCN(Cc1ccccc1)P(=O)(O)c1ccccc1OCC(=O)O`, the inhibition was 15.1% (inactive).
On the same count and under the same terms, then `Oc1oc(-c2ccccc2)nc1C=NCc1ccncc1`, with 13.2% (inactive).
For `CCC1=Nc2ccccc2NC2=C1C(=O)CCC2`, the inhibition was 3.66% (inactive).
As for `CC[C@]1(O)C[C@@H]2CN(CCc3c([nH]c4ccccc34)[C@@](C(=O)OC)(c3cc4c(cc3OC)N(C)[C@H]3[C@@](O)(C(=O)OC)[C@H](OC(C)=O)[C@]5(CC)C=CCN6CC[C@]43[C@@H]65)C2)C1`, the inhibition is -12.3% (inactive).
Regarding `NC(N)=Nc1nc(CSCC/C(N)=N/S(N)(=O)=O)cs1`, the inhibition is 16.8% (inactive).
Still for that read-out and setting: to `CC(=O)O[C@@]12CO[C@@H]1C[C@H](O)[C@@]1(C)C(=O)[C@H](O)C3=C(C)[C@@H](OC(=O)[C@H](O)[C@@H](NC(=O)OC(C)(C)C)c4ccccc4)C[C@](O)([C@@H](OC(=O)c4ccccc4)[C@H]21)C3(C)C` belongs -9.66% (inactive).
Same read-out and setting: then `CC(=O)Oc1oc(-c2ccccc2)nc1/C=N/c1ccccn1`, with 7.48% (inactive); and `COc1ccc(OC)c(N=C(C)C2=C(O)COC2=O)c1`, with -0.159% (inactive); and `CC[C@H]1CN2CCc3cc(OC)c(OC)cc3[C@@H]2C[C@@H]1C[C@H]1NCCc2cc(OC)c(OC)cc21`, with 11.3% (inactive).
Still for that read-out and setting: to `COc1ccc(OCC(=O)OCCN(C)C)cc1` belongs -10.6% (inactive); to `COc1cccc(C(=O)OCCN(C)C(C)(C)C)c1`, 17% (inactive).
As for `Cc1nnc(NS(=O)(=O)c2ccc(N)cc2)s1`, the inhibition was 19% (inactive).
As to `COc1ccc([C@@H]2Sc3ccccc3N(CCN(C)C)C(=O)[C@@H]2OC(C)=O)cc1`, the inhibition is -4.44% (inactive).
For `O=C(CCN1CCCC1Cc1ccccc1)c1ccc2c(c1)OCCO2` (stereo not drawn), the inhibition is 1.75% (inactive).
Regarding `Fc1ccc(C(c2ccc(F)cc2)N2CCN(C/C=C/c3ccccc3)CC2)cc1`, the inhibition was 23.4% (inactive).
Turning to `COc1ccc[nH]c1=O`, the inhibition is 11.3% (inactive).
Still for that read-out and setting: to `CCC(=O)Oc1oc(-c2ccccc2)nc1C=Nc1ccccc1OC` belongs 9.39% (inactive); to `O=C(O)c1ccc(COCC(F)(F)C(F)F)o1`, 5.26% (inactive).
Take `Cc1nc2sc(C)c(C)c2c(=O)o1`: the inhibition was -5.89% (inactive).
Still for that read-out and setting: to `CC1(C)S[C@@H]2[C@H](NC(=O)[C@H](N)c3ccccc3)C(=O)N2[C@H]1C(=O)O` belongs -8.38% (inactive).
As to `O=P(Cc1nnco1)(c1ccccc1)c1ccccc1`, the inhibition was -3.98% (inactive).
For the compound `Nc1nc2c(ncn2COCCO)c(=O)[nH]1`, the inhibition was 3.45% (inactive).
Take `c1ccc2c(c1)nc(CN1CCOCC1)n1c3ccccc3nc21`: the inhibition was -3.98% (inactive).
Still for that read-out and setting: then `CCC(NC(=O)Nc1nnc(C(F)(F)F)s1)(C(F)(F)F)C(F)(F)F`, with 18.4% (inactive); and `CCOC(=O)C(Oc1ccc(=O)[nH]n1)C(C)=O` (stereo not drawn), with 22.7% (inactive).
The same measure, in the same setting: then `CC1=NS(=O)(=O)c2cc(Cl)ccc2N1`, with 19.2% (inactive).
Take `CCCCOc1ccccc1P(=O)(O)CP(=O)(c1ccccc1)c1ccccc1`: the inhibition is -5.89% (inactive).
Take `COc1cccc(C(=O)NCC(=O)n2nc(C)cc2C)c1`: the inhibition is 15.1% (inactive).
